PfG6PD inh – PfG6PD (Plasmodium falciparum) enzyme inhibition. AID 504690. PfGluPho enzyme, NADPH resazurin-diaphorase fluorescence. actives 0.78% (n = 350,000). inhibition, % at 20 µM;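 active = inhibition reaching at least a set limit at 20 µM in the primary screen, cut at about 59% in these data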;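 note: 0% = DMSO wells with substrate and 100% = DMSO wells lacking glucose-6-phosphate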
NadD block – inhibitors of Staphylococcus aureus NadD; actives 0.78% (n = 360,000); inhibition, % at 20 µM; purified NadD enzyme, colorimetric absorbance read-out; in the data active = inhibition above about 26%
APOBEC3A inh – blocks human APOBEC3A ssDNA deamination. recombinant A3A, FAM/TAMRA ssDNA deamination fluorescence. inhibition, % at 20 µM. actives 0.41% (n = 330,000);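 active = at least 40% inhibition at 20 µM here, with at most 30% in a related deaminase screen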;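 note: plate controls were A3A with DMSO for no effect and wells lacking A3A enzyme for full effect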
A3G deaminase – blocks human APOBEC3G single-stranded DNA deamination. inhibition, % at 20 µM. Q9HC16. actives 0.28% (n = 330,000). recombinant A3G, ssDNA deamination FAM/TAMRA fluorescence;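 active = inhibition of at least 40% at 20 µM, with no more than 30% in the related APOBEC3A deaminase screen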;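 note: plate controls were DMSO wells with A3G for no effect and wells lacking A3G enzyme for full effect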
Target sequence (Q9HC16 whole entry, looked up): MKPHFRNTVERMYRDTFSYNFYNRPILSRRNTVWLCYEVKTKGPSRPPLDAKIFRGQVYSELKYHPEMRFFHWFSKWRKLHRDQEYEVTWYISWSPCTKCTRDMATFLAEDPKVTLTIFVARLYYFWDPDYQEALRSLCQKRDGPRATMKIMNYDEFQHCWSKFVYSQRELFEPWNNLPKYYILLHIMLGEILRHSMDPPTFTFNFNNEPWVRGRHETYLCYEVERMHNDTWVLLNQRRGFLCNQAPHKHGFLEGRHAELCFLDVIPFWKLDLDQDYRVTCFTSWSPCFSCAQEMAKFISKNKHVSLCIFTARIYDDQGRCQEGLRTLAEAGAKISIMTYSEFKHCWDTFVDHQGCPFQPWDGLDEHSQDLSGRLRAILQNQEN
H9c2 protect – modulators protecting cardiomyocytes from myocardial damage. AID 588492. protection from H2O2 cell death, % at 20 µM. H9c2 cardiomyocytes, H2O2 injury protection, ATPLite, 2 h. actives 0.63% (n = 360,000);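 active = compounds giving at least 50% protection of heart cells from peroxide-induced death in the single-dose screen, raw or plate-pattern-corrected value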;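 note: 0% = DMSO wells with peroxide and 100% = DMSO wells without peroxide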
H9c2 TAG inh – inhibitors of triacylglycerol accumulation. inhibition, % at 12.5 µM. H9c2 cells, Nile Red lipid (TAG) fluorescence; cells loaded with 200 µM oleic acid. actives 0.66% (n = 230,000). AID 651582;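 active = pattern-corrected inhibition of lipid staining of at least 50% with the nuclear-stain viability signal not falling by more than 50%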;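 note: 0% = DMSO wells and 100% = triacsin C control wells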
APOBEC3A confirm – confirmation of human APOBEC3A DNA deaminase inhibitors; inhibition, % at 20 µM; recombinant A3A, ssDNA deaminase UDG fluorescence assay; shares compounds with APOBEC3A inh; actives 63% (n = 1,400);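 active = inhibition reaching a set limit, 80% of the first screen's cutoff, at 20 µM in any replicate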;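 note: plate controls were DMSO wells with A3A for no effect and wells lacking A3A enzyme for full effect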
UDG A3A counter – UDG inhibition in APOBEC3A counter-screen; shares compounds with APOBEC3A inh; UDG counterscreen, FAM/TAMRA uracil oligo fluorescence; inhibition, % at 20 µM; 1,000 tested, under 10 active; AID 504714; call rule not given here
Numbers without * were called inactive; x = no result given. Hits are enriched below; roughly 2.9% of the tested compounds scored in any of these assays.

SMILES	PfG6PD inh	NadD block	APOBEC3A inh	A3G deaminase	H9c2 protect	H9c2 TAG inh	APOBEC3A confirm	UDG A3A counter
COc1ccc2cc(C(=O)C3CCCN(C(=O)c4cc5nc(C)cc(C)n5n4)C3)ccc2c1 (stereo not drawn)	13	8	4	-7	6	-13	x	x
COc1ccc(NC(=O)COc2ccc(/C=C/c3cccc[n+]3C)cc2OC)cc1	-2	8	86*	26	-2	x	75*	-1
O=C(c1ccccc1)N1CCN(c2cc(Cl)nc3cc(-c4cccc(Cl)c4)nn23)CC1	6	13	x	x	-4	15	x	x
COc1cc(/C=C/c2cccc[n+]2C)ccc1OCC(=O)Nc1ccccc1	7	12	73*	22	-3	x	79*	3
CC(=O)c1cccc(Nc2nc(-c3sc(C)nc3C)cs2)c1	19	3	-6	-12	41	10	x	x
Cc1ccc(C)c(SCC(=O)OCC(=O)c2ccco2)c1	8	1	54*	15	3	x	51*	-2
Cc1ccc(CSc2ncn(-c3ccccc3)n2)cc1	20	5	41*	10	0	x	2	x
CCCS(=O)(=O)N1CCCC(C(=O)Oc2ccc(OC)cc2)C1 (stereo not drawn)	0	-3	-2	-2	5	x	x	x
COc1ccc(CCCC(=O)NC2CCCCC2C)c(C)c1 (stereo not drawn)	4	11	71*	29	-3	x	71*	3
CN(C)/C=C1\NC(=S)N(c2ccccc2)C1=O	47	7	-5	-8	2	6	x	x
COc1cc(/C=C/c2cccc[n+]2C)ccc1OCC(=O)Nc1cccc(Cl)c1	18	11	81*	19	0	x	75*	3
Cc1cc(=O)oc2c1c(C)nn2-c1nn[nH]n1	10	7	59*	23	-1	-1	72*	-2
COC(=O)c1ccc(Cn2c(C)cc(C)[n+]2C)o1	-8	6	52*	29	9	-10	72*	-3
CCCn1c(-c2cccs2)nc2nc3ccccc3nc21	18	-3	-4	-11	4	x	x	x
COc1ccc2nc(Nc3nc4cc5c(cc4s3)OCO5)sc2c1	3	25	46*	1	1	x	39*	1
Nc1ncnc(N)c1N=Nc1ccccc1	5	-1	1	-1	3	38	x	x
Cc1ccc(S(=O)(=O)N(CCC(=O)N2CCOCC2)c2ccccc2)cc1	-3	1	62*	9	8	14	27	x
CCOc1ccc(-c2c(C(=O)N/N=C/c3sccc3C)nnn2-c2nonc2N)cc1	9	22	0	-2	19	x	x	x
Cc1nnc(SC(C)C(=O)Nc2nccs2)s1 (stereo not drawn)	-18	14	71*	5	6	3	13	x
CCCCCn1c2c(c(=N)c3ccccc31)CCC2	-18	15	58*	18	-14	-7	74*	2
CC(C)NC(=O)Nc1ccc2c(c1)C(=O)N([C@H](C)CO)C[C@H](C)[C@@H](CN(C)S(=O)(=O)c1cn(C)cn1)O2	-4	1	-1	-5	0	-1	x	x
CC(C)CN(C(=O)CCCc1nc2ccccc2c(=O)[nH]1)c1c(N)n(Cc2ccccc2)c(=O)[nH]c1=O	-5	8	42*	4	6	-9	2	x
Cc1cc(C)nc(SCC(=O)N/N=C/c2cccn2-c2cccc(C(F)(F)F)c2)n1	2	0	42*	10	2	x	17	x
CCOc1ccc(NC(=O)CN2CCN(CC(=O)Nc3ccc(Cl)c(C(F)(F)F)c3)CC2)cc1	16	-9	5	0	-18	x	x	x
O=C(N/N=C\C=C\c1ccc2c(c1)OCO2)c1cccnc1	7	4	45*	-4	12	x	1	3

Source: PubChem (Sanford-Burnham Center for Chemical Genomics)
